The list is not random: actives were taken first. Their share in the collection is about 7.5%.
FLuc counter: firefly luciferase modulation, counter-screen for miR-21 project; purified FLuc, Km substrates, luminescence inhibition; Potency, µM (doses to about 57.5 µM), for inactives: top-dose activity change, negative = inhibition, hits mostly inhibitors; actives 6.9% (n = 360,000);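 note: plate controls were vehicle for no effect and reference inhibitor for full effect; nearly all actives have a fitted effect of over 55% in size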
Target sequence (P08659 whole entry, looked up): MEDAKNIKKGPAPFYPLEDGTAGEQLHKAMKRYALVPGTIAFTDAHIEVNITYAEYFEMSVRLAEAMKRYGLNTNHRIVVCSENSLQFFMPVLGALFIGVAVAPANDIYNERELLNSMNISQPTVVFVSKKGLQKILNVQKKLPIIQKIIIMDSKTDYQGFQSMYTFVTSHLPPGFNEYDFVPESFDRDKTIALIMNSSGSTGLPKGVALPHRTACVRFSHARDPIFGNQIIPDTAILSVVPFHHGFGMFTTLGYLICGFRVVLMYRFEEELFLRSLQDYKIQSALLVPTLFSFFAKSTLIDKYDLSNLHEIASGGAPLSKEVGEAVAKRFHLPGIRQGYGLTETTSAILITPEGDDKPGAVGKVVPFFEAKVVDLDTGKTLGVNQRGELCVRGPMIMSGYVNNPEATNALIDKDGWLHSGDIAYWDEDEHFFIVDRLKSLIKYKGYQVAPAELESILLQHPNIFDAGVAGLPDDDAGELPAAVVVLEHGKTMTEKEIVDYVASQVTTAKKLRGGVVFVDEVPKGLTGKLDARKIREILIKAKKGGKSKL
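Biochemical qHTS of compounds, final roughly 60 µM downward over six points, against 10 nM purified firefly luciferase using Km concentrations of substrates (10 uM D-luciferin, 10 uM ATP) in Tris acetate pH 7.5 buffer; luminescence output.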
SMN2 splice enh: increases expression of the SMN2 splice variant | Potency, µM (titrated, usually from 46.1 µM), for inactives: top-dose activity change, positive = activation, most hits filed as activators | actives 2.8% (n = 210,000) | AID 1458 | HEK293 SMN2-luciferase splicing reporter, luminescence, 30-36 h; note: % of control where 0% means no effect; nearly all actives have a fitted effect of over 55% in size
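HEK293 cells carry an SMN2 […]–luciferase reporter in which exon 7 inclusion puts luciferase in frame. Cells were plated 10-12 h before compound addition, then incubated 30-36 h at 37C. ONE-Glo luminescence was read; sodium butyrate at 4.5 mM final served as control.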
Rab9 prom act: Rab9 promoter activation; AID 485297; Huh7 Rab9 promoter-luciferase reporter, luminescence, 24 h; Potency, µM (titrated, usually from 9.22 µM), for inactives: top-dose activation, negative = inhibition, usual class: activators; actives 2.8% (n = 320,000); note: % of control where 0% means no effect; nearly all actives have a fitted effect of over 60% in size
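Huh7 cells stably carrying Rab9 promoter–luciferase reporter, plated 1500 cells/well, compound added after 2 h and incubated 24 h at 37 °C; luciferase luminescence then read after 10 min with detection reagent.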
NPC1 promoter act: activates the NPC1 promoter | Huh7 NPC1 promoter luciferase reporter, 24 h | Potency, µM (highest dose often 9.22 µM), for inactives: top-dose activation, hits mostly activators | actives 2.4% (n = 320,000) | AID 485313; note: % of control where 0% means no effect; nearly all actives have a fitted effect of over 60% in size
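Huh7 cells stably carrying NPC1 promoter–luciferase, plated in Opti-MEM with 10% FBS for 2 h, were exposed to compound in DMSO for 24 h at 37 °C; luciferase reagent was added for 10 min and luminescence read.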
ELG1 genotox: inducers of genotoxicity in HEK293T ELG1-luciferase cells. HEK293T ELG1-luciferase reporter, luminescence, 16 h. Potency, µM (series often up to 46 µM), without a hit: at the highest dose activity change, positive = activation, hits mostly activators. actives 1.3% (n = 330,000); note: % of control where 0% means no effect; nearly all actives have a fitted effect of over 60% in size
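Step 1: seed 2,000 HEK293T ELG1-luciferase cells per well. Step 2: add compound or DMSO, incubate 16 hr at 37 °C. Step 3: ONE-Glo, 30 min at room temperature, read luminescence.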
* hit, by the source's call; ? = inconclusive; / = not tested or not shown; [ ] = dose if it differs, or a comment. Calls come from the whole dose curve; as a rule, active = well fitted curve in the direction sought with a large enough effect; inconclusive = small, poorly fitted or top-dose-only effect, or another doubt; inactive = no such curve, though single readings can be large; an effect the other way counts as inactive or inconclusive. Potency is the fitted concentration of half-maximal effect.

SMILES | FLuc counter | SMN2 splice enh | Rab9 prom act | NPC1 promoter act | ELG1 genotox
COc1ccc(/C=N/Nc2ccc(C(=O)O)cc2)cc1OC | 1.35µM* | / | 0.316µM* | 0.316µM* | ?
CCn1nc(C)c(Br)c1-c1nc(-c2ccc(C)cc2)no1 | 15.1µM* | / | -2.7% | -5.1% | 0.3%
Cc1ccc(NC(=S)c2nc3ccccc3s2)cc1 | 0.953µM* | ? | 2.82µM* | 1.26µM* | 9.8%
CC(C)CC(=O)Nc1ccc(Oc2ccc(NC(=O)CC(C)C)cc2)cc1 | 9.0% | / | -0.1% | -6.1% | -1.7%
Cc1nc(-c2cccc(Cl)c2)n[nH]1 | -16.2% | / | 6.2% | 3.2% | 8.2%
O=C1c2cccc3c(N4CCCCC4)ccc(c23)C(=O)N1CCO | 15.1µM* | 9.6% | ? | ? | ?
N/C(=N\OC(=O)Cc1ccccc1)c1ccccn1 | 16.9µM* | 19.6% | 11.1% | 11.7% | 9.7%
COc1ccc(-c2cc(C(=O)NN)[nH]n2)cc1 | ? | -10.7% | 0.6% | -5.5% | 4.5%
COc1cc2ccccc2cc1C(=O)Nc1ccc(N2CCN(C(=O)C(C)C)CC2)cc1 | -8.4% | / | -0.5% | 1.6% | -13.2%
CCNC(=S)N/N=C/c1cc(Br)cc(Br)c1OC | 0.6% | 18.1% | -10.4% | -3.6% | 9.6%
Cc1cc(C(=O)C(C)OC(=O)c2ccc(NC(=O)CC#N)cc2)c(C)n1-c1ccccc1 (configuration not stated) | 16.9µM* | / | -3.3% | 0.6% | 29.5%
O=C(O)C/C(=C\c1cc2c(cc1Br)OCO2)c1nc2ccccc2s1 | -6.0% | / | -6.0% | -1.9% | -0.2%
O=C(COc1ccc2ccccc2c1)Nc1cccc(C(=O)Nc2ccccc2C(=O)O)c1 | 23.9µM* | -8.1%[1.84 µM] | -3.4% | -1.1% | 0.8%
COc1ccc(-c2nc3ccccc3s2)cc1NC(=O)c1cc(OC)c(OC)c(OC)c1 | ? | 4.1% | / | / | /
CC(C)Sc1nnc(NC(=O)c2ccc3c(c2)OCO3)s1 | 5.36µM* | / | 1.41µM* | 2.24µM* | ?
CSCCC(NC(=O)c1cccc(C)c1)C(=O)O (configuration not stated) | 2.5% | 14.8% | 3.4% | -8.8% | 6.9%
Cc1sc2nc(-c3cccs3)oc(=O)c2c1C | 10.7µM* | / | -2.3% | 15.0% | 3.4%
c1ccc2c(c1)oc1c(NCCN3CCOCC3)ncnc12 | -12.1% | -4.4% | 3.7% | 14.1% | 6.8%
Cc1cc(S(=O)(=O)N2CCN(c3ccccn3)CC2)c(C)cc1Cl | -2.1% | / | -1.0% | 0.6% | -5.4%
C/C(=N\NC(=O)c1ccccc1O)c1cccs1 | 7.57µM* | 3.55µM* | 0.562µM* | 0.562µM* | ?
CCOc1ccc(N/C=C/C(=O)c2ccc3ccccc3c2)c([N+](=O)[O-])c1 | 0.849µM* | 2.51µM* | 2µM* | 2µM* | 15.9%
Cc1ccc(C(=O)Oc2ccc(/C=C3\C(=N)N4N=C(N5CCOCC5)SC4=NC3=O)cc2)cc1 | ? | / | ? | ? | 23.1µM*
Cc1cc(C(=O)COC(=O)c2ccc(Br)o2)c(C)n1C | 8.49µM* | 1.0% | 26.2% | -3.4% | ?
CC(C)c1cc(C(=O)Nc2cc(Cl)ccc2O)no1 | 7.57µM* | 12.6µM* | 1.58µM* | 2.82µM* | ?
COC(=O)c1ccccc1NC(=O)c1ccc(=O)n(Cc2cccc(C)c2)c1 | -12.4% | / | / | / | /
SMILES | FLuc counter | SMN2 splice enh | Rab9 prom act | NPC1 promoter act | ELG1 genotox
COc1ccc(CCNC(=O)Cc2cc(OC)c(OC)cc2[N+](=O)[O-])cc1OC | 7.8% | 16.2% | -8.7% | -4.3% | -3.7%
CC(=O)Nc1ccc(C(=O)N/N=C/C2CC3C=CC2C3)cc1 (configuration not stated) | -10.0% | -4.1% | 0.7% | -6.7% | -0.3%
Cc1ccc(-c2nc(CS(=O)(=O)CC(=O)Nc3cc(F)ccc3F)c(C)o2)cc1 | -0.2% | / | -0.9% | -6.6% | -4.8%
Fc1ccc(/C=N/Nc2ncnc3nc[nH]c23)cc1F | ? | ? | 27.9% | 29.5% | 20.6µM*
C/C(=N\Nc1ccccc1[N+](=O)[O-])c1ccc(N2CCOCC2)cc1 | 3.38µM* | ? | 3.16µM* | 2.82µM* | ?
Cc1noc(C)c1C(=O)N1CCC2(CCCN(Cc3ccccc3)C2)CC1 | / | -9.1% | / | / | /
CCCc1nn2c(=O)cc(COC(=O)c3ccccc3NC(=O)c3ccc(Cl)cc3)nc2s1 | -8.2% | / | / | / | /
O=C1[C@H]2[C@@H](c3ccc(F)cc3)N3C(=O)N(c4cccc(Br)c4)C(=O)[C@@]3(Cc3ccc(Cl)cc3)[C@H]2C(=O)N1C1CCCCC1 | 3.2% | / | -10.2% | -13.4% | -3.2%
